Rows were chosen to be rich in hits. Some 12% of all compounds tested hit in one or more screens of this group.
Sfp PPTase inh = Sfp phosphopantetheinyl transferase inhibition; AID 1490; Biochemical Sfp PPTase activity, qHTS; 310,000 tested, 3.5% active; Q9F4F7; Potency, µM, most hits filed as inhibitors;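 further: the enzyme is Sfp with the accession as filed and its product quenches rhodamine fluorescence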
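Step 1, compound plus 15 nM Sfp-PPTase, 15 min, room temperature. Step 2, add rhodamine-CoA (5 uM) and BHQ-2-YbbR (12.5 uM). Step 3, read 525/598 nm fluorescence at 0 and 30 min.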
G9a block = inhibitors of human histone lysine methyltransferase G9a; Q96KQ7; G9a H3K9 monomethylation, AlphaScreen, 2 h; Potency, µM (highest dose often 102 µM), most hits filed as inhibitors; 350,000 tested, 8.8% active; further: nearly all actives have a fitted effect of over 75% in size
Target sequence (Q96KQ7 913-1193 limits assumed): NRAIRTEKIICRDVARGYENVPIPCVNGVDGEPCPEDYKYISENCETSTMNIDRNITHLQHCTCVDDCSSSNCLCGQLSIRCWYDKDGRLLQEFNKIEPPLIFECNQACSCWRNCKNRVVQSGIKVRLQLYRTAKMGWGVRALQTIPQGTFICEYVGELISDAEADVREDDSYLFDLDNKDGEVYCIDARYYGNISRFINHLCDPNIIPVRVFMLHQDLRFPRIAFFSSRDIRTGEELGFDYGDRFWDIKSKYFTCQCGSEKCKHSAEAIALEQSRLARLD
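Enzyme 20 nM + cpd, 15 min RT; add b-H3K9 pep 500 nM / SAM 20 uM; 2 h RT; anti-H3K9me1 Ab 0.5 ug/mL + SA donor / anti-rabbit acceptor beads 20 ug/mL each, 10 min; AlphaScreen read.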
JMJD2A Tudor = JMJD2A Tudor domain (human) inhibition; O75164; AlphaScreen JMJD2A-Tudor / H3K4me3 peptide binding; Potency, µM (series often up to 114 µM), most hits filed as inhibitors; 390,000 tested, 4.4% active; further: nearly all actives have a fitted effect of over 50% in size
HP1b binding inh = HP1-beta chromodomain-methylated histone interaction inhibition. P83916. AlphaScreen HP1-beta / biotin-H3K9me3 peptide binding. Potency, µM (titrated, usually from 114 µM), most hits filed as inhibitors. 390,000 tested, 0.56% active; further: nearly all actives have a fitted effect of over 70% in size
Target sequence (P83916 whole entry, looked up): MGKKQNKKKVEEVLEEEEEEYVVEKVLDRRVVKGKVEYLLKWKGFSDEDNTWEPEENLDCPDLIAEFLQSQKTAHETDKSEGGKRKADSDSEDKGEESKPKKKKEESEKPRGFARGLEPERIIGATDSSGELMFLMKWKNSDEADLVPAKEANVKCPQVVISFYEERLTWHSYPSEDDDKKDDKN
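AlphaScreen: HP1-beta (50 nM) preformed 30 min with biotin-H3(1-18)K9me3 peptide (50 nM) in PBS pH 7.4, 0.01% Tween-20. Compound added for 30 min at RT, then streptavidin donor/nickel chelate acceptor beads (10 ug/mL) for 30 min.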
BAZ2B inh = blocks human BAZ2B; Potency, µM (doses to about 114 µM), most hits filed as inhibitors; AID 504333; Q9UIF8; 360,000 tested, 4.4% active; AlphaScreen BAZ2B-H3K14Ac peptide displacement; further: nearly all actives have a fitted effect of over 60% in size
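AlphaScreen displacement: compounds (up to 110uM) incubated 30 min at room temperature with a preformed 50 nM BAZ2B/50 nM biotinylated H3K14Ac peptide complex in PBS pH 7.4 with Tween-20. Donor and acceptor beads at 10 ug/mL final added, 20 min light-protected before reading.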
Of the large screens only hits and unclear results are named; the others gave an inactive call. The call rests on the fitted dose curve; in most records, active means well fitted curve in the direction sought with a large enough effect; inconclusive means small, poorly fitted or top-dose-only effect, or another doubt; inactive means no such curve, though single readings can be large; an effect the other way counts as inactive or inconclusive.

O=S(=O)(c1cc(Cl)cc(Cl)c1)N1CCC2CC1c1cc(Cl)ccc12 (stereo not given)	none (no result: Sfp PPTase inh, G9a block, BAZ2B inh)
CC[C@]12c3[nH]c4cc(-c5ccco5)ccc4c3CCN1C(=O)[C@@H](CC(=O)NCC13CC4CC(CC(C4)C1)C3)C[C@@H]2C(=O)N1CCN(C(=O)c2ccco2)CC1	none (no result: Sfp PPTase inh, G9a block, BAZ2B inh)
CC1(COc2ccc(C[C@H]3SC(=O)NC3=O)cc2)CCCCC1	none (no result: G9a block, JMJD2A Tudor, HP1b binding inh, BAZ2B inh)
Cc1ccc(-n2c(SCC(=O)N3CCOCC3)nnc2-c2ccncc2)cc1C	none
COc1ccc(NS(=O)(=O)c2cccc(-c3nnc(-c4ccccc4)o3)c2)cc1	none
CCn1cnc2c1c(=O)n(Cc1cccc(Br)c1)c(=O)n2Cc1ccccc1	JMJD2A Tudor 71µM
CC(C)c1ccc(NC(=O)Cn2nnc(C(=O)NCc3ccc4c(c3)OCO4)c2N)cc1	none
Cc1ccc(S(=O)(=O)N/N=C/c2ccc(O)cc2O)cc1[N+](=O)[O-]	Sfp PPTase inh 50µM, G9a block 45µM
CC1CN(C(=O)COc2ccc3ccccc3c2Br)CC(C)O1 (stereo not given)	none (no result: G9a block)
COc1ccccc1NS(=O)(=O)c1cccc(C(=O)NCc2ccncc2)c1	none (no result: Sfp PPTase inh)
O=C(Cc1ccc(Cl)cc1)NNC(=O)Nc1cccc2ccccc12	none
O=C(NCCCn1ccnc1)C(=O)NCC1OCCCN1S(=O)(=O)c1ccccc1 (stereo not given)	BAZ2B inh 14µM
O=C(NCCNC1CCN(Cc2ccccc2)CC1)c1cccs1	Sfp PPTase inh inconclusive, G9a block 1.8µM, BAZ2B inh inconclusive (no result: JMJD2A Tudor, HP1b binding inh)
Cc1ccc(C)c(NC(=S)NCc2ccccc2)c1	none
O=C(/C=C/c1ccccc1)Nc1nc2n(n1)C(c1ccc(Cl)cc1)C=C(c1ccccc1)N2 (stereo not given)	G9a block inconclusive (no result: Sfp PPTase inh)
CC(=O)Nc1nc2n(n1)C(c1ccc(F)cc1)C=C(c1ccc(Cl)cc1)N2 (stereo not given)	G9a block inconclusive, BAZ2B inh inconclusive (no result: Sfp PPTase inh)
CCN=C1S/C(=C\c2cc(Cl)c(OC)c(OC)c2)C(=O)N1CC	none
COc1ccc(CCN(C)CCC(=O)Nc2ccc(C)cc2)cc1OC	none
CC1=Nn2c(nnc2-c2ccco2)SC1	Sfp PPTase inh 56.2µM
COc1ccc2[nH]c3c(c2c1)CCN1C(=O)C(CC(=O)NCCC2=CCCCC2)C[C@H](C(=O)N(C(C)C)C(C)C)[C@@]31C (stereo not given in full)	JMJD2A Tudor inconclusive (no result: Sfp PPTase inh, G9a block, BAZ2B inh)
Cc1cc(NC(=O)c2ccoc2C)no1	G9a block 5.01µM
C#CCOCCOCCOCCNc1nc(N2CCN(C(=O)[C@H](CCCCN)n3cc(CN)nn3)CC2)nc(N2CCN(C(=O)[C@H](CCC(=O)O)n3cc(CN)nn3)CC2)n1	JMJD2A Tudor inconclusive (no result: Sfp PPTase inh, G9a block, BAZ2B inh)
N#C/C(=C\c1ccc(Cl)cc1)c1n[nH]c(Cn2cncn2)n1	JMJD2A Tudor inconclusive, BAZ2B inh inconclusive
CCN(CC)C(=O)c1cccc(NC(=O)C2=COCCO2)c1	none (no result: Sfp PPTase inh)
O=[N+]([O-])c1cccc(/C=N/n2cnnc2)c1	none (no result: G9a block)
COc1cc(NS(=O)(=O)c2cccc([N+](=O)[O-])c2)c2ncccc2c1	JMJD2A Tudor 56µM (no result: G9a block, HP1b binding inh, BAZ2B inh)
CC(/C=N/NC(=S)Nc1cccc(S(=O)(=O)N(C)C)c1)c1ccccc1 (stereo not given)	Sfp PPTase inh 89µM, G9a block 8.9µM, JMJD2A Tudor 20µM
O=C(CSc1nc2ccccc2[nH]1)N1c2ccccc2Sc2ccccc21	G9a block 44.7µM, JMJD2A Tudor inconclusive, BAZ2B inh inconclusive
COCCSc1nnc(NS(=O)(=O)c2ccccc2)s1	G9a block 28µM, BAZ2B inh inconclusive
Cc1cc(C)cc(OC(=O)N2CCOCC2)c1	none
CC(=O)c1cccc(NC(=S)N2CCc3ccccc32)c1	G9a block 35µM
CCOC(=O)c1c(C)n(-c2ccccc2)c2ccc(OC(=O)c3ccccc3NC(=O)C(C)C)cc12	none (no result: Sfp PPTase inh)
S=c1[nH]nc(-c2ccncc2)n1CC1CCCO1 (stereo not given)	Sfp PPTase inh inconclusive, G9a block inconclusive, JMJD2A Tudor 45µM
Cc1ccc(Cl)c(OCCN2CCCC(C)C2)c1 (stereo not given)	G9a block 13µM, JMJD2A Tudor 18µM, HP1b binding inh inconclusive, BAZ2B inh inconclusive
COc1cc(C)c(S(=O)(=O)Nc2ccc(CC(=O)O)cc2)cc1C	none
COc1ccccc1NC(=O)C1CCN(S(=O)(=O)c2ccc3[nH]c4c(c3c2)CCCCC4)CC1	G9a block 3.5µM (no result: Sfp PPTase inh)
Cc1ccc(CN(C)C(=O)c2ccc3c(c2)NC(=O)CS3)o1	Sfp PPTase inh 32µM, G9a block inconclusive
CSC(SC)=C(C#N)C(=O)c1ccccc1	Sfp PPTase inh 7.9µM, G9a block 50µM
CC1Sc2ccc(S(=O)(=O)CCC(=O)NCc3ccccc3)cc2NC1=O (stereo not given)	JMJD2A Tudor 79µM, HP1b binding inh inconclusive
O=C(O)c1cccc(-n2cccc2/C=C\[N+](=O)[O-])c1	JMJD2A Tudor 22µM, HP1b binding inh inconclusive, BAZ2B inh inconclusive (no result: G9a block)
O=C(CN1C(=O)COc2ccccc21)NNC(=O)Nc1ccccc1F	none
CCn1c(SCC(=O)NCc2ccc3c(c2)OCO3)nnc1-c1ccncc1	none
COCc1nnc(NC(=O)CCc2ccccc2)s1	G9a block 11.2µM
O=C(O)CCCC(=O)Nc1nc2n(n1)C(c1ccc(F)cc1)CC(c1ccc(Cl)cc1)N2 (stereo not given)	JMJD2A Tudor inconclusive, BAZ2B inh 50µM
Cc1c(Cl)cccc1NC(=O)Cn1nc(C)c2sc3ccccc3c2c1=O	none (no result: Sfp PPTase inh)
CC(C)C(=O)NNC(=O)CC(=O)Nc1ccccc1C(=O)O	G9a block inconclusive
CCCN1C2CCCC1CC(NC(=O)NC1CCCCC1)C2 (stereo not given)	none
O=C(Nc1ccccc1[N+](=O)[O-])c1nc[nH]c1C(=O)NCCO	G9a block 14.1µM, JMJD2A Tudor inconclusive, BAZ2B inh 56.2µM
Cc1c(Cc2ccccc2)sc(/N=C/c2ccc3ccccc3c2)c1C(N)=O	G9a block 20µM, JMJD2A Tudor inconclusive
c1ccc(-c2nc(-c3cccnc3)cs2)cc1	none
CCC(C)N(C)C1CCN(C(=S)Nc2cccc(SC)c2)CC1 (stereo not given)	Sfp PPTase inh 56µM, G9a block inconclusive
